Test results published in PubChem BioAssay (NCI).
Compounds without any hit were thinned out: in the full panel of roughly 83,000, 20% have a hit.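 Results are percent growth after 48 hours of single-concentration exposure. 100 means growth as in untreated cells, lower positive values show inhibition; negative values down to -100 show cell death.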 The source made the active and inactive calls. The calls were made as follows: active = growth percent below 10; inactive = the rest.

Key:
Test in all cases: NCI-60 one-dose screen, 48 h (100 = growth as untreated, 0 = no growth, -100 = all killed)
Details in all cases: 10 µM unless noted
[1] = system: DU-145 prostate
[2] = system: K-562 leukemia
[3] = system: MALME-3M melanoma
[4] = system: MDA-MB-231 breast
[5] = system: RXF 393 renal
[6] = system: SF-268 CNS
[7] = system: SF-539 CNS
[8] = system: UACC-257 melanoma
[9] = system: M14 melanoma
[10] = system: SF-295 CNS

Measured: growth

CC(=O)Nc1ccc(Sc2ccc([N+](=O)[O-])o2)cc1
inactive: [1] 34.7% | [2] 17.6% | [4] 58.6% | [6] 54.5% | [7] 15.3% | [9] 12.3%
active: [3] -16.5% | [5] -57.1% | [8] -43.4%

O=C(NCc1ccco1)C1CCN(S(=O)(=O)c2ccc(Cl)cc2)CC1
active: [1] -18.5%
inactive: [2] 13.9% | [3] 54.6% | [4] 68.9% | [5] 85.1% | [6] 37.1% | [7] 80.9% | [8] 86.5% | [9] 72.4%

COc1ccc(-c2nc3sc(C)nn3c2-c2nc3cc(C)c(C)cc3[nH]2)cc1
inactive: [1] 101% | [2] 97.2% | [3] 88.3% | [4] 99.6% | [5] 99.5% | [6] 101% | [7] 95% | [8] 100% | [9] 103%

c1ccc(-c2nc(N3CCOCC3)c3c4c(sc3n2)CCCCCC4)nc1
inactive: [1] 76.1% | [2] 32% | [3] 58.4% | [4] 63.4% | [6] 74.1% | [7] 77% | [9] 59.2%
active: [10] 6.04%

CCOC(=O)C1=C(C)N2C(=NC3=C(CCCC/C3=C\c3cc(OC)c(OC)c(OC)c3)C2c2cc(OC)c(OC)c(OC)c2)S1 (stereo not drawn)
inactive: [1] 86% | [2] 31.2% | [3] 51.8% | [4] 71.9% | [6] 80.6% | [10] 56.5% | [7] 79.9% | [9] 79%

O=C(Nc1nc2ccccc2[nH]1)C(=O)Nc1nc2ccccc2[nH]1
inactive: [1] 114% | [2] 94.1% | [3] 91.4% | [4] 91% | [5] 102% | [6] 102% | [7] 95.8% | [8] 101% | [9] 98.8%

COC(=O)[C@@H]1CCCN1C(=O)[C@@H]1CCCN1C(=O)[C@@H](Cc1c[nH]c2ccccc12)NC(=S)Nc1cc(C(F)(F)F)cc(C(F)(F)F)c1
inactive: [1] 80.5% | [2] 15.4% | [3] 60.4% | [4] 53.2% | [5] 47.5% | [6] 58% | [7] 89.4% | [8] 72.3% | [9] 61.1%

CCOC(=O)C1=C(C)N2C(=NC3=C(CCCC/C3=C\c3ccccc3)C2c2ccccc2)S1 (stereo not drawn)
inactive: [1] 105% | [2] 99.2% | [3] 86.7% | [4] 107% | [5] 88.3% | [6] 99.2% | [10] 74% | [7] 99.3% | [9] 95.9%

CCCOC(=O)c1ccc2c(c1)[N+](=O)C(C(=O)c1ccccc1)=C(C(F)(F)F)[N+]2=O
active: [1] -97.2% | [2] -74% | [3] -73.7% | [4] -90.4% | [5] -93.2% | [6] -81.4% | [7] -95% | [8] -94.2% | [9] -70.3%

Cc1nn2c(-c3nc4ccc(Cl)cc4[nH]3)c(-c3ccc(F)cc3)nc2s1
inactive: [1] 104% | [2] 88.6% | [3] 128% | [4] 116% | [5] 96.6% | [6] 101% | [7] 97.1% | [8] 92.9% | [9] 95.4%

COc1ccc(-n2c(SCc3cc(OC)c(OC)c(OC)c3)nc3ccc(C)cc3c2=O)c(OC)c1
active: [1] 4.58% | [10] 6.35%
inactive: [2] 14.4% | [3] 25.5% | [4] 44.8% | [5] 19.6% | [6] 44.1% | [7] 20% | [9] 11.2%

Cc1cc(=O)[nH]n1-c1cc(Cl)ccc1N
inactive: [1] 132% | [2] 99.4% | [3] 108% | [4] 124% | [5] 107% | [6] 116% | [7] 102% | [8] 89.8% | [9] 99.8%

O=c1[nH]c(-c2ccncc2)nc2sc3c(c12)CCCCCC3
active: [5] -1.71%
inactive: [1] 77.5% | [2] 88.1% | [3] 64% | [4] 62.1% | [6] 83.5% | [10] 53.2% | [7] 82.6% | [9] 85.3%

Oc1ccc(Cl)cc1CNc1nc2ccccc2[nH]1
inactive: [5] 51.7%
active: [1] -50.6% | [2] -50.4% | [3] -56.4% | [4] -24.1% | [6] -39.7% | [7] -50.9% | [8] -63.4% | [9] -49.1%

Brc1ccccc1Nc1ccc2nnc(-c3ccncc3)n2n1
inactive: [1] 113% | [2] 46.9% | [3] 99.7% | [4] 108% | [5] 101% | [6] 99.4% | [7] 104% | [8] 106% | [9] 101%

CC(C)(C)[Si](C)(C)OC1[C@@H](O[Si](C)(C)C(C)(C)C)[C@@H](CNC(=O)NC(=O)C(F)(F)F)O[C@H]1n1cnc2c(NC(=O)Nc3ccccc3)ncnc21 (stereo partly drawn)
active: [1] -81.2% | [2] -40.8% | [6] -29%
inactive: [3] 74.8% | [4] 82.7% | [5] 104% | [10] 69.5% | [7] 92.5% | [9] 71.6%

CN([N-]C(=O)CC(=O)[N-]N(C)C(=S)c1ccccc1)C(=S)c1ccccc1.[Cu+2]
active: [1] -74.1% | [2] -29.7% | [3] -90.3% | [4] -89.5% | [5] -91.8% | [6] -67.3% | [7] -69.3% | [8] -92.9% | [9] -58.2%

CC(C)(C)[Si](C)(C)OC1[C@@H](COC(=O)NC(=O)CCl)O[C@@H](n2cnc3c(N)ncnc32)[C@H]1O[Si](C)(C)C(C)(C)C (stereo partly drawn)
inactive: [1] 46.2% | [4] 35.7% | [5] 64% | [10] 45.7% | [7] 89.8% | [9] 18.4%
active: [2] -37.6% | [3] -57% | [6] -19.6%

CN1CCc2c(c3ccccc3c3ccccc23)C1
inactive: [1] 45.7% | [2] 27.1% | [3] 53.4% | [4] 59.6% | [6] 39.1% | [10] 45.1% | [7] 50.8% | [8] 37.6% | [9] 56.2%

CN1CCN(c2nc(-c3ccncc3)nc3sc4c(c23)CCCCCC4)CC1
inactive: [1] 91% | [2] 35.5% | [3] 76.8% | [4] 49.2% | [6] 61.2% | [10] 57.2% | [7] 54.4% | [9] 105%

C(=C\c1ccccc1)/CN1CCN(C(c2ccccc2)c2ccccc2)CC1
inactive: [1] 109% | [2] 79.2% | [3] 106% | [4] 91.5% | [5] 81% | [6] 98.5% | [7] 90.7% | [8] 92.1% | [9] 99.1%

COc1cccc(Nc2nc(NCCO)c3ccccc3n2)c1
inactive: [1] 97% | [2] 42.7% | [3] 75.7% | [4] 65.3% | [5] 70.7% | [6] 72.5% | [7] 81.5% | [8] 95.8% | [9] 77.7%

FC(F)(F)c1cc(CNc2ncc(Br)c(Cl)n2)cc(C(F)(F)F)c1
inactive: [1] 107% | [2] 89.1% | [3] 75.8% | [4] 121% | [5] 86% | [6] 102% | [7] 97% | [8] 96.4% | [9] 98.1%

Nc1c(Br)cc(Br)cc1-c1n[nH]c(=O)[nH]c1=O
inactive: [1] 114% | [2] 102% | [3] 98.4% | [4] 87.4% | [5] 103% | [6] 104% | [10] 98% | [7] 92.5% | [9] 101%

CNc1ccc(Br)cc1-c1n[nH]c(=O)[nH]c1=O
inactive: [1] 122% | [2] 103% | [3] 110% | [4] 94.2% | [6] 111% | [10] 79.6% | [7] 103% | [9] 100%

Cc1ccc2nc(NC(=O)CSC(=S)N3CCN(C)CC3)sc2c1
inactive: [1] 122% | [2] 106% | [3] 108% | [4] 110% | [5] 105% | [6] 112% | [7] 100% | [8] 89.8% | [9] 107%

Nc1ccccc1-c1n[nH]c(=O)[nH]c1=O
inactive: [1] 121% | [2] 107% | [3] 106% | [4] 113% | [6] 114% | [10] 79% | [7] 101% | [9] 99%

CS(=O)(=O)Nc1cccc(C(=O)NCc2ccc(N3CCOCC3)cc2)c1
inactive: [1] 103% | [2] 92.4% | [3] 111% | [4] 121% | [6] 97.9% | [7] 103% | [9] 99.2%

CC(=O)OC[C@H](O)[C@@]1(O)CC[C@H]2[C@@H]3CCC4=CC(=O)CC[C@]4(C)[C@H]3[C@@H](O)C[C@@]21C
inactive: [1] 93.7% | [2] 89.5% | [3] 95.8% | [5] 134% | [6] 97.1% | [10] 111% | [7] 100% | [8] 110% | [9] 104%

NC(=O)c1cc(I)ccc1NC(=O)COc1ccccc1
active: [2] 8.23% | [5] 8.03% | [7] -33.6% | [9] 0.806%
inactive: [1] 25% | [4] 27.6% | [6] 46.4% | [10] 12.6% | [8] 61.4%
